From PubChem BioAssay (NCATS) come the findings set out here.

Experiment [1] in a line: Viability qHTS for spleen associated tyrosine kinase inhibitor (SYKi) naive MV4-11 cells (AID 1963823). Further: nearly all actives have a fitted effect of over 40% in size. Conditions: MV4-11 AML viability, CellTiter-Glo luminescence, 72 h; series mostly up to 45 µM. An outline of the steps: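 Seeding of 500 SYKi-naive MV4-11 cells per well onto pre-dispensed compounds preceded a 72 hr incubation at 37 C. Luminescent CellTiter-Glo signal, read after 10 min at room temperature, reflected viable cells.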
In general terms: qHTS replaces the single test concentration by a dilution series.

Experiment [2] is described as follows: Viability qHTS for spleen associated tyrosine kinase inhibitor (SYKi) drug resistant MV4-11 cells (AID 1963824). Further: nearly all actives have a fitted effect of over 35% in size. Particulars: SYKi-resistant MV4-11 viability, CellTiter-Glo, 72 h; series mostly up to 45 µM. An outline of the steps:
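SYK-inhibitor-resistant MV4-11 AML cells were seeded at 500 per well onto compound and cultured 72 hours (37 °C, 5% CO2). CellTiter-Glo was then added, and after 10 min at room temperature, luminescence gave viability.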

A short description of experiment [3]: Cellular viability qHTS for adrenocortical cancer (ACC) cell line SW-13 (AID 1963989). Further: nearly all actives have a fitted effect of over 65% in size.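 On activity (max response): cells grown in serum-free medium with ITS supplement; on the % scale 0 is the no-effect control and ±100 the full control effect.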 Particulars: SW-13 ACC cells viability, CellTiter-Glo, 48 h; activity (max response): stronger effect = lower value. An outline of the steps:
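Viability was read as CellTiter-Glo luminescence after 48 h compound treatment (up to 46 uM final) of SW-13 cells grown serum-free; titration curves were fit with a four-parameter logistic model to give IC50 and efficacy.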

Experiment [4] is described as follows: Cellular viability qHTS for adrenocortical cancer (ACC) cell line NCI-H295R (AID 1963990). Further: nearly all actives have a fitted effect of over 60% in size. Conditions: CellTiter-Glo ATP luminescence, 48 h; series mostly up to 46.1 µM. An outline of the steps: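 CellTiter-Glo ATP luminescence, read 48 h after compound addition, measured viability of NCI-H295R adrenocortical cells grown serum-free with ITS. Final concentrations spanned up to 46 uM. Data normalized to DMSO and doxorubicin, fitted for IC50 and maximal response.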

Values joined by “and” are separate entries in the source; they are usually repeats but may differ in a detail not shown here. Equal values may be shown once. Results filed as inconclusive are left out. A structure can be active in one record and inactive in another. Active and inactive are the calls of the source. The call rests on the fitted dose curve; in most records, active means well fitted curve in the direction sought with a large enough effect; inconclusive means small, poorly fitted or top-dose-only effect, or another doubt; inactive means no such curve, though single readings can be large; an effect the other way counts as inactive or inconclusive.
Potency means the concentration at half of the fitted maximal effect.

For the molecule `CC(C)Oc1ccc(C(=O)N[C@H](CNC(=O)CN(C)C)Cc2ccc(-c3cn4cccc([C@H](C)O)c4n3)cc2)cc1Cl`, the Potency is 26.3 nM (active) in experiment [1], 29.5 nM (active) in experiment [2], 31.6 nM (active) in experiment [3] and 316 nM (active) in experiment [4].

Turning to `Clc1cc2c(NC3CCCC3)nnc(-c3ccncc3)c2cc1Cl`, the Potency entry in experiment [1] is “inactive and 18.6 µM (active)”; in experiment [2], 13200 nM (active). Moreover, the activity (max response) in experiment [3] was -2.48% (inactive). Besides, the Potency entry in experiment [4] is “inactive”.

As to `CCN1C(=O)N2Cc3cc(OC)cc(OC)c3[C@@H](C)C=C2C12CCN(Cc1cc(C)cc(C)c1)CC2`, the Potency in experiment [1] is 18600 nM (active); in experiment [2], 14800 nM (active); in experiment [3], 28200 nM (active); in experiment [4] it was 25100 nM (active).

Consider `C/C(=N/NC(=O)c1ccncc1)C(=O)O`, for which the Potency entry in experiment [1], in experiment [2] and in experiment [4] was “inactive” each time. Also, the activity (max response) in experiment [3] is 7.83% (inactive).

As to `COc1cc(C)[nH]c(=O)c1CN1CCc2c(Cl)cc([C@H](OC)C3COC3)c(Cl)c2C1=O`, the Potency entry in experiment [1], in experiment [2] and in experiment [4] was “inactive” in each case. For the same molecule, the activity (max response) in experiment [3] is -0.836% (inactive).

`COc1ccc(S(=O)(=O)N(C(C)=O)c2ccccc2/C=C/c2cc[n+]([O-])cc2)cc1`: the Potency in experiment [1] was 934 nM (active); in experiment [2], 833 nM (active); in experiment [3] it was 1120 nM (active); in experiment [4], 1410 nM (active).

As for `CN=C(NC#N)NCCSCc1csc(N=C(N)N)n1`, the Potency result in experiment [1], in experiment [2] and in experiment [4] was “inactive” each time. In experiment [3], the activity (max response) was 7.67% (inactive).

`OC[C@H]1O[C@@H](S[C@@H]2O[C@H](CO)[C@H](O)[C@H](n3cc(-c4cccc(F)c4)nn3)[C@H]2O)[C@H](O)[C@@H](n2cc(-c3cccc(F)c3)nn2)[C@H]1O`: the Potency entry in experiment [1], in experiment [2] and in experiment [4] was “inactive” in each case. Moreover, the activity (max response) in experiment [3] is 11.8% (inactive).

Take `Nc1ncnc2c1c(-c1cccc(OCc3ccccc3)c1)cn2C1CC(CN2CCCC2)C1` (configuration not stated): the Potency was 517 nM (active) in experiment [1], 1300 nM (active) in experiment [2], 25100 nM (active) in experiment [3] and 2240 nM (active) in experiment [4].

`CCC(=C/[C@H](C)C/C=C/C(C)=C/[C@@H](C)C(=O)[C@@H](C)[C@H](O)[C@@H](C)C/C(C)=C/C(=O)O)/C=C/[C@@H]1OC(=O)C=C[C@@H]1C`: the Potency was 1.9 nM (active) in experiment [1], 2.1 nM (active) in experiment [2], 25.1 nM (active) in experiment [3] and 10 nM (active) in experiment [4].

With `Cc1ccc(-c2nc(N)nc3c2nnn3Cc2cccc(CO[C@H]3CCOC3)n2)o1`, the Potency result in experiment [1] and in experiment [4] was “inactive” throughout. In addition, the Potency in experiment [2] was 16600 nM (active). In addition, the activity (max response) in experiment [3] is -12.5% (inactive).

In the case of `O=C(O)c1ccccc1NCCc1ccccc1`, the Potency entry in experiment [1], in experiment [2] and in experiment [4] was “inactive” throughout. In experiment [3], the activity (max response) is 9.86% (inactive).

Consider `O=c1oc2c(C3OCCCO3)c(O)ccc2c2c1CNCC2`, for which the figures for the Potency in experiment [1] and in experiment [2] were 13200 nM (active) and 11800 nM (active), respectively. In experiment [3], the activity (max response) was 5.04% (inactive). Besides, in experiment [4], the Potency entry is “inactive”.

On to `COc1cc(C(=O)NC2CCCNC2)cc(OC)c1OC` (configuration not stated), for which the Potency entry in experiment [1], in experiment [2] and in experiment [4] was “inactive” each time. Further, in experiment [3], the activity (max response) is 8.49% (inactive).

Take `CCN1CCN(Cc2ccc(Nc3ncc(F)c(-c4cc(F)c5nc(C)n(C(C)C)c5c4)n3)nc2)CC1`: the Potency was 146 nM (active) and 148 nM (active) in experiment [1]; 366 nM (active) and 417 nM (active) in experiment [2]; 15800 nM (active) in experiment [3]; 4470 nM (active) in experiment [4].

With `CCN(C(=O)c1ccccc1OC)c1cc2c(cc1N1CCNC[C@H]1C)n(C)c(=O)n2C`, the Potency result in experiment [1], in experiment [2] and in experiment [4] was “inactive” throughout. The activity (max response) in experiment [3] is 1.48% (inactive).

Take `Fc1cccc(-n2cnc3c(NCc4nc5c(F)c(F)ccc5[nH]4)nc(N4CCOCC4)nc32)c1`: the Potency in experiment [1] was 59 nM (active); in experiment [2] it was 186 nM (active); in experiment [3], 112 nM (active); in experiment [4] it was 447 nM (active).

Consider `CCC[C@H](N[C@H]1CCc2cc(F)cc(F)c2C1)C(=O)Nc1cn(C(C)(C)CNCC(C)(C)C)cn1`, for which the Potency is 8330 nM (active) in experiment [1]; 9.2 µM (active) and 6.61 µM (active) in experiment [2]; 14100 nM (active) in experiment [3]; 25100 nM (active) in experiment [4].

Turning to `CCc1cc2c(cc1N1CCC(N3CCOCC3)CC1)C(C)(C)c1[nH]c3cc(C#N)ccc3c1C2=O`, the Potency in experiment [1] was 178 nM (active); in experiment [2], 632 nM (active). In addition, the activity (max response) in experiment [3] was -11.5% (inactive). In experiment [4], the Potency entry is “inactive”.

As to `CC(=O)OCC1=C(C(=O)O)N2C(=O)[C@@H](NC(=O)Cc3cccs3)[C@H]2SC1`, the Potency result in experiment [1], in experiment [2] and in experiment [4] was “inactive” each time. Also, the activity (max response) in experiment [3] was 10.2% (inactive).

`CCCCNc1ncc2c(-c3ccc(CN4CCN(C)CC4)cc3)cn(C3CCC(O)CC3)c2n1` (configuration not stated): the Potency in experiment [1] was 10.5 nM (active); in experiment [2] it was 11.6 nM (active) and 20.9 nM (active); in experiment [3] it was 11200 nM (active); in experiment [4], 6310 nM (active).

Consider `CNCC(O)c1ccc(O)c(O)c1` (configuration not stated), for which the Potency entry in experiment [1], in experiment [2] and in experiment [4] was “inactive” each time. Moreover, the activity (max response) in experiment [3] was 4.94% (inactive).

For the molecule `COc1cc2c(cc1O)CCN[C@]21CS[C@@H]2c3c(OC(C)=O)c(C)c4c(c3[C@H](COC1=O)N1[C@@H]2[C@H]2c3c(cc(C)c(OC)c3O)C[C@@H]([C@@H]1O)N2C)OCO4`, the Potency in experiment [1] is 1.4 nM (active); in experiment [2] it was 1.5 nM (active); in experiment [3], 3.8 nM (active); in experiment [4] it was 9.4 nM (active).
